Data taken from the supplement of paper PMC12494721.
Where a name gives a salt, the structure may show the parent alone.

Tests used:
Details in all cases: 20 µM; incubation time: 27 h, anaerobic, 37 °C;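 for the amine columns active = adjusted P below 0.05 in both replicates with a change the same way and a mean fold change under 0.8 or over 1.25; inactive = the rest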
[1] = system: Clostridium sporogenes DSM 1664; assay: growth (OD595) fold change vs plate DMSO controls (fold change (ratio)); higher = more growth
How it was run: (§1)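 The 96-well mGAM cultures had been kept anaerobic for 27 h at 37 °C before being shaken and read at 595 nm. Blank subtraction, compound background correction with 20 µM compound solutions in water, and a calibration factor of 5 turned the readings into OD. Growth is given as the fold change versus the median of plate DMSO controls. Fold changes above 1.5 were set to NA, and the values are means of 2 biological replicates.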

[2] = system: Escherichia coli IAI1; assay: as above
How it was run: as §1

[3] = system: Klebsiella aerogenes DSM 30053; assay: as above
How it was run: as §1

[4] = system: Ruminococcus gnavus DSM 108212; assay: as above
How it was run: as §1

[5] = system: Klebsiella aerogenes DSM 30053; assay: fold change of Histamine concentration vs plate DMSO controls (fold change (ratio)); higher = more amine produced, active = hit call of the paper (significant change in both replicates, either direction)
How it was run: (§2)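 Amine values are fold changes relative to DMSO-only wells on the same plate. They derive from 27 h, 37 °C anaerobic mGAM cultures of four gut bacterial strains in 80 µL wells, dosed at 20 µM final, or 50 µM final for sweeteners. Extraction of the whole culture, LC–triple-quadrupole MS in dynamic MRM mode, external calibration curves and within-batch drift correction were used, with 2 biological replicates averaged.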

[6] = system: Clostridium sporogenes DSM 1664; assay: fold change of Tryptamine concentration vs plate DMSO controls (fold change (ratio)); higher = more amine produced, active = hit call of the paper (significant change in both replicates, either direction)
How it was run: as §2

[7] = system: Ruminococcus gnavus DSM 108212; assay: as above
How it was run: as §2

[8] = system: Escherichia coli IAI1; assay: fold change of Putrescine concentration vs plate DMSO controls (fold change (ratio)); higher = more amine produced, active = hit call of the paper (significant change in both replicates, either direction)
How it was run: as §2

[9] = system: Klebsiella aerogenes DSM 30053; assay: as above
How it was run: as §2

[10] = system: Escherichia coli IAI1; assay: fold change of Cadaverine concentration vs plate DMSO controls (fold change (ratio)); higher = more amine produced, active = hit call of the paper (significant change in both replicates, either direction)
How it was run: as §2

[11] = system: Klebsiella aerogenes DSM 30053; assay: as above
How it was run: as §2

[12] = system: Ruminococcus gnavus DSM 108212; assay: fold change of 2-Phenylethylamine concentration vs plate DMSO controls (fold change (ratio)); higher = more amine produced, active = hit call of the paper (significant change in both replicates, either direction)
How it was run: as §2

Row | Structure (SMILES) | growth [1] | growth [2] | growth [3] | growth [4] | fold change of Histamine concentration [5] | fold change of Tryptamine concentration [6] | fold change of Tryptamine concentration [7] | fold change of Putrescine concentration [8] | fold change of Putrescine concentration [9] | fold change of Cadaverine concentration [10] | fold change of Cadaverine concentration [11] | fold change of 2-Phenylethylamine concentration [12]
1 | COc1cc([C@@H]2c3cc4c(cc3[C@H](O)[C@H]3COC(=O)[C@H]23)OCO4)cc(OC)c1OC [Podophyllotoxin] | 1.13 | 1.18 | 1.14 | 0.888 | 0.958 (inactive) | 1.01 (inactive) | 1.03 (inactive) | 1.06 (inactive) | 1.02 (inactive) | 0.931 (inactive) | 1.02 (inactive) | 1.02 (inactive)
2 | C[C@]12CC[C@H](O)CC1=CC[C@@H]1[C@@H]2CC[C@]2(C)C(=O)CC[C@@H]12 [Prasterone] | 1.17 | 1.01 | 1.04 | 1.07 | 0.984 (inactive) | 0.972 (inactive) | 0.985 (inactive) | 1 (inactive) | 0.999 (inactive) | 1.05 (inactive) | 0.991 (inactive) | 1 (inactive)
3 | C[N+]1(C)[C@@H]2CC[C@H]1C[C@@H](OC(=O)C(CO)c1ccccc1)C2 (some centres undefined) [Methylatropine nitrate] | 0.875 | 0.835 | 0.989 | 0.97 | 0.978 (inactive) | 0.99 (inactive) | 1 (inactive) | 0.932 (inactive) | 1.02 (inactive) | 1.07 (inactive) | 1.01 (inactive) | 0.956 (inactive)
4 | COCC(=O)N(c1c(C)cccc1C)C(C)C(=O)OC (centres undefined) | 0.957 | 1.02 | 1.04 | 1.02 | 0.965 (inactive) | 0.98 (inactive) | 0.983 (inactive) | 1.04 (inactive) | 1 (inactive) | 1.01 (inactive) | 1.01 (inactive) | 0.983 (inactive)
5 | C[C@]12CCC(=O)C=C1C=C[C@@H]1[C@@H]2CC[C@@]2(C)[C@H]1CC[C@@]2(O)CCC(=O)O [Canrenoic acid potassium salt] | 1.1 | 1 | 1.02 | 0.902 | 0.964 (inactive) | 1.05 (inactive) | 1.06 (inactive) | 1.02 (inactive) | 0.98 (inactive) | 0.997 (inactive) | 0.996 (inactive) | 1.09 (inactive)
6 | COC(=O)Nc1nc2ccccc2[nH]1 | 0.898 | 0.977 | 0.989 | 0.903 | 1.01 (inactive) | 0.968 (inactive) | 0.959 (inactive) | 0.997 (inactive) | 1 (inactive) | 1 (inactive) | 0.989 (inactive) | 0.951 (inactive)
7 | CS(=O)(=O)c1cc(C(F)(F)F)ccc1C(=O)c1cnoc1C1CC1 | 0.937 | 1.09 | 1.09 | 0.964 | 0.825 (inactive) | 0.986 (inactive) | 0.989 (inactive) | 0.958 (inactive) | 0.976 (inactive) | 0.905 (inactive) | 1.01 (inactive) | 1 (inactive)
